# From PubChem BioAssay
# An excerpt weighted towards active compounds, which were near 21% of everything screened.
# NS1 function inh: qHTS Assay for Inhibitors of Influenza NS1 Protein Function; Potency, µM (series often up to 46.1 µM), for inactives: top-dose activity, positive = more growth; actives 0.4% (n = 270,000); calls by dose curve; further: potency means the concentration at half of the fitted maximal effect; actives are rising curves; nearly all actives have a fitted effect of over 50% in size
#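 Compounds were scored for reversing the slow growth caused by influenza A NS1 in S. cerevisiae, measured by optical density at 600 nm. Assay medium contained 2% galactose at pH 6.0; NS1-free yeast of the same strain were the positive control.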
# Shiga inhibitor: A qHTS for Small Molecule Inhibitors of Shiga Toxin | inhibition, % at 38.7 µM | Vero cells, Shiga toxin protein synthesis inhibition reporter | AID 2315, 2010 | actives 9.2% (n = 290,000); in the data active means inhibition mostly above about 28%, no sharp cut-off; inactive means mostly below about 43%; further: 0% is about no effect
# Pf growth 48h: Primary qHTS for delayed death inhibitors of the malarial parasite plastid, 48 hour incubation | Potency, µM (series often up to 28.7 µM), for inactives: at the top dose activity change, negative = inhibition, actives largely listed as inhibitors | AID 504832, 2011 | actives 5.9% (n = 310,000) | P. falciparum luciferase growth in erythrocytes, 48 h; further: potency means the concentration at half of the fitted maximal effect; on the % scale 0 is the no-effect control and ±100 the full control effect
#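 Firefly luciferase activity from engineered P. falciparum reports growth; inhibitors lower the luminescent signal. Cultures contained 2% hematocrit erythrocytes at 0.1% final parasitemia.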
# Pf growth 96h: Primary qHTS for delayed death inhibitors of the malarial parasite plastid, 96 hour incubation. P. falciparum luciferase reporter growth, 96 h. Potency, µM (highest dose often 28.7 µM), for inactives: at the highest dose activity change, negative = inhibition, actives largely listed as inhibitors. actives 6.9% (n = 320,000); further: potency means the concentration at half of the fitted maximal effect; on the % scale 0 is the no-effect control and ±100 the full control effect
#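 Plates of compound plus infected erythrocytes (2% hematocrit, 0.05% parasitemia final) incubate 96 hours, 37 C, 5% CO2. Detection reagent added; reduced luminescence from the parasites' luciferase reporter flags inhibition.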
# CHX counter: Cycloheximide Counterscreen for Small Molecule Inhibitors of Shiga Toxin. cell reporter, cycloheximide protein synthesis inhibition counterscreen. max response, %. actives 12% (n = 300,000). AID 2314, 2010; in the data active means max response mostly above about 13%, no sharp cut-off; inactive means mostly below about 14%; further: read at 38.3 µM for the half of the compounds with a filed dose; 0% is about no effect
# SARS PLpro yeast: qHTS of Yeast-based Assay for SARS-CoV PLP; actives 0.19% (n = 330,000); S. cerevisiae expressing SARS-CoV PLpro, growth rescue; Potency, µM (highest dose often 32.9 µM), inactives show at the highest dose activity, positive = growth rescue, most hits filed as activators; AID 485353, 2010; calls by dose curve; further: potency means the concentration at half of the fitted maximal effect; 0% is about no effect; nearly all actives have a fitted effect of over 55% in size
# Active calls of the source: *; ? = inconclusive; · = no result shown; [ ] = remark or other dose. Unless noted, the call rests on the fitted dose curve; in most records, active means well fitted inhibition curve with a large enough effect; inconclusive means small, poorly fitted or top-dose-only effect, or another doubt; inactive means no such curve, though single readings can be large or run the other way.
SMILES,NS1 function inh,Shiga inhibitor,Pf growth 48h,Pf growth 96h,CHX counter,SARS PLpro yeast
O=[N+]([O-])c1cccnc1Sc1n[nH]c(-c2ccc(Cl)cc2)n1,-1%,55*,60%,62%,37*,0%
CCc1ccc(N2CC(C(=O)Nc3cccnc3)CC2=O)cc1 (stereo not drawn),?,-5,·,-18%,-2,14%
Cc1cc(C(=O)Nc2ccccc2C)n(-c2ccccc2)n1,2%,-6,6%[0.00184 µM],10%,-2,0%
Cc1cccc(N2CCN(C(=O)CCC(=O)N3Cc4ccccc4Oc4ncccc43)CC2)c1C,-31%,3,?,?,3,23%
CCC1C(c2ccccc2)NC(c2ccccc2)CC1(O)c1ccc(F)cc1 (stereo not drawn),0%,0,10µM*,?,-1,0%
CCOC(=O)NCc1ccc(S(=O)(=O)Nc2ccccc2C)cc1,-2%,-10,·,13µM*,-3,-3%
COc1cc(N=Nc2ccccc2C(=O)O)ccc1O,6%,14,?,?,5,0%
COc1ccc(O)c(C(=O)c2cnn(-c3ccc(Cl)cc3)c2)c1,-9%,40*,?,?,20,-5%
O=C(N=Nc1c(O)[nH]c2ccccc12)c1ccco1,-33%,65*,280%,?,45*,-2%
Cc1ccc(C)c(CN2CCC(CNC(=O)Nc3ccc(Br)cc3F)CC2)c1,0%,-10,13µM*,-13%,5,-2%
c1ccc(-n2cnnc2SCc2nc3ccccc3s2)cc1,-9%,61*,·,100%,60*,-1%
COc1ccc(COc2cc(-c3cccc(OC)c3)nc3ccc(NC(C)=O)cc23)cc1,2%,36,18%,28%,-4,1%
COc1ccccc1NCC(=O)Nc1cc(S(=O)(=O)N2CCOCC2)ccc1N1CCOCC1,-1%,-8,?,?,-1,0%
O=C(Nc1ccc(C(F)(F)F)cc1)C1CCCCN1S(=O)(=O)c1ccccc1 (stereo not drawn),·,·,?,?,·,-6%
COCCNC(=O)c1ccccc1-c1nc(-c2ccccc2OC)no1,1%,35,31%,?,15*,-2%
C#CCOCCOCCOCCNc1nc(N2CCN(C(=O)CCCCCCCCCCNC(=O)[C@H](CO)n3cc(CCCSC)nn3)CC2)nc(N2CCN(C(=O)CCCCCCCCCCNC(=O)[C@@H]([C@H](C)O)n3cc(C)nn3)CC2)n1,·,·,0.29µM*,0.093µM*,·,-4%
O=c1[nH]c(COc2ccc(Cl)cc2Br)nc2ccccc12,-3%,127*,0%,-56%,51*,-15%
CCc1ccccc1NC(=O)NC(C)c1ccc2c(c1)OCO2 (stereo not drawn),3%,-1,5%,?,-4,-8%
Cc1nnc(SCC(=O)NCc2ccco2)n1-c1ccc(F)cc1,2%,32,-1%,-109%,3,10%
COc1cc(OC)cc(C(=O)NNC(=O)NC2CCCCC2)c1,4%,20,-9%,10µM*,-1,10%
CCOC(=O)c1c(C)[nH]c(C)c1C(=O)CN1C(=O)NC(CC(C)C)C1=O (stereo not drawn),4%,-4,9.3µM*,26%,-1,3%
Cc1ccc(C(=O)Nc2ccc(OCc3ccccc3)cc2)s1,6%,97,?,?,18*,2%
Cc1ccc(OCCOCCOc2cccc3cccnc23)c(Br)c1,-80%,9,-14%,-6%,-1,2%
Cc1nc(-c2coc3cc(OCC(=O)O)ccc3c2=O)cs1,7%,-16,?,52%,-2,-4%
Cc1ccc2oc(-c3cccc(NC(=O)/C=C/c4cccc([N+](=O)[O-])c4)c3C)nc2c1,2%,97*,?,2.3µM*,57*,0%
O=C(c1ccccc1Cl)N1CCSCC1,-2%,-4,23%,59%,-2,1%
COCc1cc(=O)[nH]c(Nc2nc(C)c3cc(OC)ccc3n2)n1,0%,-3,·,87%,6,4%
CCOc1cc2c(cc1OCC)CN(CC(=O)Nc1ccccc1C(=O)NC1CC1)CC2,·,·,?,?,·,0%
Cc1cc2oc(=O)cc(-c3cc4ccccc4o3)c2cc1OC(=O)N(C)C,5%,-9,?,?,-3,-1%
